Laboratory results published in PubChem BioAssay AID1159580 (chemical genetic matrix, 2015).
Hit rate of the full screen: of about 5,500 compounds, about 2,000 (36%) were called active. About 18% were inconclusive and are not listed. No stated cut-off is given here; in the data, active means normalized growth mostly below about 0.91 (no sharp cut-off); inconclusive means no clear call, values can overlap the other calls; inactive means mostly above about 0.92. Some of the results follow.

Assay: chemical genetic growth profiling, strain panel (AID 1159580);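 further: tested at 20 µM; growth read once vehicle control cultures reached saturation at 30 °C; 1 = growth at the plate median or of vehicle wells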
Conditions: S. cerevisiae deletion strains, growth OD

Measured: normalized growth

C=C(C)[C@H]1CN[C@H](C(=O)O)[C@H]1CC(=O)O
inactive: locus YAL040C, strain CLN3, stronger effect = lower value 1.02 | locus YCL061C, strain MRC1 (second series), stronger effect = lower value 1 | locus YDR363W, strain ESC2, stronger effect = lower value 1.03 | locus YER002W, strain NOP16, stronger effect = lower value 1.01 | locus YMR307W, strain GAS1, stronger effect = lower value 1 | locus YNL128W, strain TEP1, stronger effect = lower value 1 | locus YNL175C, strain NOP13, stronger effect = lower value 1.02 | locus YNL197C, strain WHI3, stronger effect = lower value 1.02 | locus YNL224C, strain SQS1, stronger effect = lower value 1 | locus YOR083W, strain WHI5 (second series), stronger effect = lower value 1.03
